# Screening data from PubChem.
# A selection: hits, their analogues and other compounds. The true share with any hit is near 1.8%.
# AI-2 QS mod = modulates the Vibrio harveyi AI-2 quorum sensing system; Vibrio harveyi JMH597 AI-2 luminescence/OD600 ratio, 9 h; hits give low values; strain lacks LuxN and CqsS sensors; 0 = neutral-control median; activity change, % at 7.5 µM; 300,000 tested, 0.4% active; AID 2094; in the data active = activity change below about -75%, passing the limit was not always enough;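 also: luminescence divided by OD600 gain over 9 h not by final OD600 alone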
# ARNT-TACC3 inh = disrupts binding between human ARNT and TACC3; Q9Y6A5; AlphaScreen His-ARNT PAS-B/GST-TACC3 binding, luminescence; TACC3 fragment carries E629A point mutation; inhibition, % at 9.99 µM; 390,000 tested, 0.66% active; AID 623870;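 active = mean inhibition of replicates at least 50% and at least half of replicates each reaching 50%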;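 also: 0% = complete ARNT plus TACC3 wells and 100% = ARNT alone without TACC3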
# Mot1-301 SUMO = SUMOylation pathway inhibition by Mot1-301 growth rescue. S. cerevisiae Mot1-301 growth rescue, ATP luminescence, 38.5C; percent above DMSO median, 100 means doubled. growth rescue, % at 18.8 µM. 320,000 tested, 1% active. AID 2716;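 active = every valid replicate shows activation above 250% relative to neutral control wells; inactive = the rest, any valid replicate at or below 250%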;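 also: OY570 slx delta 5 strain wells were the positive control but not used for scaling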
# A1 inh = inhibitors of the anti-apoptotic protein A1, read as caspase activation | 330,000 tested, 0.066% active | caspase activation, % (no concentration beside the values) | MEF A1-2A-BIM cells, Caspase-Glo 3/7 luminescence, 3 h; percent of clofoctol response, vehicle zero;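 active = over half of replicate activation scores above 10%, or exactly half above 10 with the replicate mean above 10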
# aDG glyco up = increases alpha dystroglycan glycosylation | Pro5-aDG cells, alpha-DG glycosylation AlphaScreen (IIH6); 0% Pro5, 100% B10-LARGE cell signal | activation, % at 10 µM | 360,000 tested, 0.22% active | AID 624168;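 active = activation of at least 8% versus controls, or a plate z-score of at least 8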;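 also: Pro5 are CHO cells carrying HIG-tagged alpha-DG that lacks glycosylation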
# ARNT Alpha ctr-1 = AlphaScreen artifact in ARNT/TACC3 counter-screen. AC50, µM (series often up to 68 µM), for the others: at the top dose activity change, negative = signal decrease. shares compounds with ARNT-TACC3 inh. 1,200 tested, 50% active. His-ARNT PASB-GST AlphaScreen artifact counter-screen, luminescence. AID 651705;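 active = every separate test run was called active for a drop in luminescence, with AC50 within twice the top valid dose, actives reach about 71 µM in these data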
# ARNT Alpha ctr-2 = counter-screen for ARNT-TACC3 inhibitors: AlphaScreen artifacts; shares compounds with ARNT-TACC3 inh; Dual-tagged His-ARNT PASB-GST AlphaScreen artifact counter-screen; AC50, µM; 45 tested, 70% active; AID 720564;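 active = luminescence drop, with half-maximal potency fitted within twice the sample's top valid dose, cut at about 70 µM in these data; inactive = the rest, including signal moving the wrong way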
# Active calls of the source: *; . = no result given; + = active, no number; [ ] = remark or other dose.
SMILES,AI-2 QS mod,ARNT-TACC3 inh,Mot1-301 SUMO,A1 inh,aDG glyco up,ARNT Alpha ctr-1,others
Cc1cccc(C(=O)Nc2nnc(-c3ccco3)o2)c1,26,56*,187,-1,0,-35%,
COc1cc(C(=O)NCc2nnc(SCC(=O)Nc3cc(C)on3)o2)cc(OC)c1OC,-2,3,8,0,0,.,
Cc1nc2c(c(=O)n1CCC1=CCCCC1)c1nc3ccccc3nc1n2/N=C/c1ccco1,13,-16,-10,0,0,.,
Cc1[nH]c2ccc(F)cc2c1CCN(Cc1cccnc1)C(=S)Nc1ccccc1,90,3,-5,-1,0,.,
CN(C)C(=S)Nc1cccc(C(F)(F)F)c1,16,2,3,1,0,.,
O=C(CNS(=O)(=O)c1ccc([N+](=O)[O-])cc1)N/N=C/c1ccc(O)cc1O,3,63*,3,1,0,-13%,
Oc1ccc(CN2CCC(Cc3ccccc3)CC2)c2cccnc12,-50,.,.,.,.,5µM*,
C[C@@H]1CCCCO[C@@H](CN(C)C(=O)NC2CCCCC2)[C@H](C)CN([C@H](C)CO)C(=O)c2cc(NC(=O)C3CCCCC3)ccc2O1,.,-4,.,.,.,.,
C[C@H]1CCCCO[C@H](CN(C)C(=O)Nc2ccc(F)cc2)[C@@H](C)CN([C@@H](C)CO)C(=O)c2cc(NS(=O)(=O)c3ccc(Cl)cc3)ccc2O1,.,+,.,.,.,-36%[38 µM],
O=C(CC1SC(=Nc2ccccc2)N(CCO)C1=O)Nc1ccccc1 (stereo not given),26,24,218,3,0,.,
O=S(=O)(N[C@@H]1CC[C@@H](CCn2cc(-c3ccccn3)nn2)O[C@H]1CO)c1cccc(Cl)c1,.,66*,.,.,.,41µM*,
O=C(O)COc1ccccc1/C=N/NC(=O)c1cccc(S(=O)(=O)Nc2cccc(Cl)c2)c1,2,52*,.,0,0,71µM*,
CCC(=O)NC(C)c1cc(Cl)c2cccnc2c1O (stereo not given),.,61*,-24,1,0,43µM*,
COc1cc(Br)c(/C=C/c2ccc3cccc(O)c3n2)cc1OC,14,-10,14,1,-1,.,
CCOC(=O)/C(C#N)=N/Nc1c(C)n(C)n(-c2ccccc2)c1=O,25,.,-6,0,0,.,
Cn1c(=O)c2c(SCC(=O)Nc3cccc(F)c3)nc(-c3ccco3)nc2n(C)c1=O,27,-12,4,1,0,.,
Cc1nn2c(nc1=O)NNC2(C)C(C)(C)C (stereo not given),5,64*,15,0,0,-3%,
COc1cc(CNCc2ccccn2)ccc1OCc1c(Cl)cccc1Cl,33,56*,5,0,2,-36%,
C/C(=N\NC(=O)c1cccc2ccccc12)c1ccccn1,63,63*,.,.,0,29µM*,
Cc1cccc(Cn2cc(/C=C/[N+](=O)[O-])c3ccccc32)c1,22,-3,26,1,1,.,
S=c1[nH]nc(-c2cc3c(s2)-c2ccccc2CC3)o1,44,70*,168,-3,0,-21%,
CSc1ccccc1NC(=O)CN(Cc1ccc(Cl)cc1)S(C)(=O)=O,12,-6,-29,2,0,.,
COC(=O)c1ccc(C(=O)O)nc1,22,53*,-10,1,0,-15%,
O=C(Nc1cn2ccccc2n1)c1cc(-c2ccccc2)on1,.,.,.,.,.,-7%[38 µM],
COc1cc(CNCc2ccccn2)ccc1OCc1cccc(Cl)c1,30,53*,8,-1,3,-31%,
O=C(NN=C(c1ccccc1)c1ccccn1)c1ccccc1,.,57*,18,0,-1,-21%,
